These results are taken from PubChem BioAssay (Tox21).

Assay [1] can be described thus: qHTS assay to identify small molecule agonists of the vitamin D receptor (VDR) signaling pathway - cell viability counter screen (AID 743224). Also: nearly all actives have a fitted effect of over 50% in size. Also: potency is read from the fitted curve at half-maximal effect. The method, boiled down: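 VDR-bla cell line, quantitative HTS format; 16 h compound incubation (37C, 5% CO2); ATP-based CellTiter-Glo luminescence measured in the reporter assay wells.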
For orientation: In qHTS, concentration-response curves come from the screen itself.

The nature of assay [2]: qHTS assay to identify small molecule agonists of the NFkB signaling pathway (AID 1159509; active = well fitted curve in the direction sought with a large enough effect in the signal ratio in the repeat runs, not every such curve was filed as active; the % refers to the signal ratio; also: series mostly up to about 61 µM). The gist of the method: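 NFkB-bla ME-180 cells carry a beta-lactamase reporter under an NF-kB response element. They were plated overnight, then exposed to compounds for 5 h at 37 C. Read-out is LiveBLAzer FRET after 1.5 hr at room temperature (405 nm excitation; 460/530 nm emission).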

The nature of assay [3]: qHTS assay to identify small molecule agonists of the NFkB signaling pathway - cell viability counter screen (AID 1159515; calls by dose curve; also: series mostly up to about 61 µM; nearly all actives have a fitted effect of over 55% in size). The gist of the method: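 Viability in NFkB-bla ME-180 cells was measured by CellTiter-Glo luminescence, 30 min room temperature, in wells already treated 5 hr with compounds and read for reporter FRET.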
Assay [4] in a line: qHTS assay to identify small molecule agonists of the endoplasmic reticulum stress response signaling pathway (AID 1159516; active = well fitted activation curve with a large enough effect in the signal ratio in the repeat runs, not every such curve was filed as active; the % refers to the signal ratio). The gist of the method: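 ER stress element reporter (bla) in HeLa. 1,500 cells/well, overnight attachment; 5 hr compound; 2 hr RT substrate; dual-emission fluorescence.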
The nature of assay [5]: qHTS assay to identify small molecule agonists of the endoplasmic reticulum stress response signaling pathway - cell viability counter screen (AID 1159517; calls by dose curve;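 also: HeLa cells carrying an ER stress response element beta-lactamase reporter; series mostly up to about 61 µM; nearly all actives have a fitted effect of over 50% in size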). The method, boiled down:
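HeLa cells carrying an ESRE-driven beta-lactamase reporter receive compound for 5 hr at 37 C. Cell viability is then gauged with CellTiter-Glo by luminescence, 30 min at room temperature.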

Assay [6] in a line: qHTS assay to identify small molecule antagonists of the retinoid-related orphan receptor gamma (ROR-gamma) signaling pathway - cell viability counter screen (AID 1159520). Also: nearly all actives have a fitted effect of over 50% in size. The method, boiled down:
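Cytotoxicity was read from cellular ATP (CellTiter-Glo luminescence) after 16 hr at 37 C with 1 uM doxycycline induction. The inducer was added 2 hr after compound transfer to Tet-on ROR gamma CHO cells.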

Assay [7] concerns the target Nuclear receptor ROR-gamma (Homo sapiens) (UniProt P51449). The assay is described as follows: qHTS assay to identify small molecule antagonists of the retinoid-related orphan receptor gamma (ROR-gamma) signaling pathway (AID 1159521; also: nearly all actives have a fitted effect of over 50% in size; also: potency is read from the fitted curve at half-maximal effect). The gist of the method: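 Tet-on RORγ CHO cells carrying a ROR response element–luciferase reporter were pretreated with compounds for 2 h, then induced with 1 uM (final) doxycycline hyclate for 16 h at 37 C. Antagonism was read as decreased ONE-Glo luminescence.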

Assay [8] is described as follows: qHTS assay to identify small molecule agonists of the AP-1 signaling pathway - cell viability counter screen (AID 1159525; calls by dose curve; also: nearly all actives have a fitted effect of over 55% in size). The method, boiled down:
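Luminescent ATP readout (Cell Titer Glo, 30 min RT), normalised to DMSO and tetra n-octyl ammonium bromide controls. Cells were ME-180 AP-1-bla in 0.5% dialyzed FBS Opti-MEM, with a 5 h, 37 °C compound exposure.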

Assay [9] in a line: qHTS assay to identify small molecule agonists of the AP-1 signaling pathway (AID 1159526; calls by dose curve).
For assay [10], the target named is Retinoic acid receptor RXR-alpha (Homo sapiens) (UniProt P19793). The assay is described as follows: qHTS assay to identify small molecule agonists of the RXR signaling pathway (AID 1159527; calls by dose curve; also: nearly all actives have a fitted effect of over 35% in size). The gist of the method: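 GeneBLAzer RXR-alpha-UAS-bla HEK 293T cells in medium with 2% charcoal-stripped FBS, pre-incubated 5 hr at 37 C, then exposed to compounds 16 hr. Beta-lactamase reporter read by FRET substrate, 2 hr room temperature, 460/530 nm emission.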

A short description of assay [11]: qHTS assay to identify small molecule antagonists of the retinoid acid receptor (RAR) signaling pathway - cell viability counter screen (AID 1159551). Also: nearly all actives have a fitted effect of over 35% in size. The method, boiled down:
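Following overnight attachment, C3RL4 reporter cells received DMSO-dissolved compounds and then retinol (1 uM final). Six hours later at 37 C, ATP content was measured by CellTiter-Glo luminescence.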

Assay [12] in a line: qHTS assay to identify small molecule antagonists of the retinoic acid receptor (RAR) signaling pathway (AID 1159552; also: nearly all actives have a fitted effect of over 50% in size). The gist of the method:
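RARE-luc C3RL4 cells; cpds + 1 uM (final) retinol, 6 hr, 37 C/5% CO2; luciferase reagent, 30 min RT, luminescence readout. Inhibitors of retinol-driven signal scored.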

The nature of assay [13]: qHTS assay to identify small molecule agonists of the retinoic acid receptor (RAR) signaling pathway (AID 1159553). Also: potency is read from the fitted curve at half-maximal effect. The gist of the method: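 Cell line C3RL4, RARE luciferase reporter. Treatment: compounds in DMSO, 6 hr, 37 C, 5% CO2, after overnight plating. Detection: luminescence, 30 min RT after reagent.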
Assay [14] is described as follows: qHTS assay to identify small molecule antagonists of the estrogen related receptor (ERR) signaling pathway - cell viability counter screen (AID 1224818).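 Also: series mostly up to about 46 µM; viability measured after 17.5 h of compound exposure.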 The method, boiled down: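 Here, ERR cells are plated at 2,000 cells per well, allowed 6 h to attach, and treated with compounds in DMSO for 17.5 h at 37 C. CellTiter-Fluor is then added and fluorescence read after 30 min.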

Assay [15] is described as follows: qHTS assay to identify small molecule antagonists of the estrogen related receptor signaling pathway with the pleiotropic PPARgamma coactivator (PGC) cell viability counter screen (AID 1224822; also: series mostly up to about 46 µM). The gist of the method:
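qHTS format, DMSO compound stocks pin-transferred onto PGC/ERR cells 6 h after plating; 17.5 h exposure at 37 C, then CellTiter-Fluor fluorescence.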

The nature of assay [16]: qHTS assay to identify small molecule antagonists of the vitamin D receptor (VDR) signaling pathway - cell viability counter screen (AID 743225). Also: nearly all actives have a fitted effect of over 50% in size. The method, boiled down: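 VDR-bla HEK 293T cells, 4 h pre-incubation at 37C, then compound plus 1-alpha,25-dihydroxyvitamin D3 (3 nM final) for 16 h. After the beta-lactamase FRET read, CellTiter-Glo was added to the same wells; luminescence after 30 min at room temperature.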

Assay [17] is described as follows: qHTS assay to identify small molecule antagonists of the estrogen related receptor (ERR) signaling pathway (AID 1224819). The method, boiled down:
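LOPAC library screened for antagonism as reduced One-Glo luminescence in ERR reporter cells (2,000/well). Compounds were added after 6 h pre-incubation and left 18 h at 37C; reading followed a 30 min room-temperature reagent step.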

Assay [18] can be described thus: qHTS assay to identify small molecule agonists of the estrogen related receptor (ERR) signaling pathway (AID 1224820). The method, boiled down: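 ERR reporter cell line (from NTP), 2,000 cells/well, incubated 6 h before compound addition, then 18 h at 37 C. Luminescence measured 30 min after One-Glo reagent at room temperature.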
Assay [19] deals with estrogen-related receptor alpha (ERRalpha) with PGC-1alpha coactivator, human. The assay is described as follows: qHTS assay to identify small molecule antagonists of the estrogen related receptor signaling pathway with the pleiotropic PPARgamma coactivator (PGC) (AID 1224821; calls by dose curve). The gist of the method:
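PGC/ERR reporter cell line, plated 6 h before compound addition, then exposed 18 h at 37 °C. Luciferase activity read by luminescence 30 min after One-Glo addition; decrease indicates antagonism.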

The nature of assay [20]: qHTS assay to identify small molecule agonists of the RXR signaling pathway - cell viability counter screen (AID 1159529). The method, boiled down:
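RXR-alpha-UAS-bla HEK 293T cells in medium with 2% charcoal-stripped FBS were preincubated 5 hr, then exposed to compounds for 16 hr at 37 C. Viability was read as CellTiter-Glo luminescence after 30 min at room temperature.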

Inconclusive results are not listed. Activity calls are given as the source filed them. Unless noted, calls follow the shape of the dose curve; as a rule, active = well fitted curve in the direction sought with a large enough effect in the repeat runs; inconclusive = weak or mixed curves; inactive = no such curve, though single readings can be large; an effect the other way counts as inactive or inconclusive.

Sequence of Retinoic acid receptor RXR-alpha (Homo sapiens) (P19793 whole entry, looked up): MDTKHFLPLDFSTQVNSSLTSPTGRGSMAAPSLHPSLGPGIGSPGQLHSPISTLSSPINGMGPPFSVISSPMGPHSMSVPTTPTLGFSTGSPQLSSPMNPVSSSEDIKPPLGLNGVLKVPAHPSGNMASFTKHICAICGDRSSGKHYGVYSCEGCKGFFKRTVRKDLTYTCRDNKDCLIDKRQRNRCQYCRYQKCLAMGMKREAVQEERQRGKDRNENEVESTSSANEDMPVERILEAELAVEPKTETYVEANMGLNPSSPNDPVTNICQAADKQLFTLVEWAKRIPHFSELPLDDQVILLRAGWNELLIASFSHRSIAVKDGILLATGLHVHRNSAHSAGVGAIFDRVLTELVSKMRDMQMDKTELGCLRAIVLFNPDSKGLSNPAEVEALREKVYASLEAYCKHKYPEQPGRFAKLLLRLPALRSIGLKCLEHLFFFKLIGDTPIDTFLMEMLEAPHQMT

As for `NCCc1cnc[nH]1`, the Potency entry in assay [1], in assay [7], in assay [8], in assay [10], in [12] and in assay [13] was “inactive” throughout. For the same molecule, the result in assay [2], in [3], in assay [4], in [5], in [6] and in assay [9] was inactive. Moreover, the molecule was classed as inactive in [11], in assay [14] and in [15].
Regarding `COC(=O)CC(C)=O`, the Potency entry in assay [1], in assay [16], in [7], in [8], in assay [10] and in assay [12] was “inactive” each time. Besides, the Potency entry in assay [13] was “inactive”. In addition, the call in assay [2], in [3], in assay [4], in assay [5], in assay [6] and in assay [9] was inactive. Besides, the call in assay [11] was inactive.
For `CCn1ccnc1CC1COc2ccccc2O1` (stereo not given), the Potency entry in assay [1], in [7], in assay [8], in assay [10], in assay [12] and in assay [13] was “inactive” each time. In addition, the result in assay [2], in assay [3], in [4], in assay [5], in [6] and in assay [9] was inactive. Moreover, the outcome in assay [11], in assay [14], in assay [17], in [18], in assay [19] and in assay [15] was inactive.
With `C=C[Si](OC(=C)C)(OC(=C)C)OC(=C)C`, the Potency result in assay [1], in assay [8], in [10], in assay [20], in assay [12] and in assay [13] was “inactive” throughout. Further, the molecule was called inactive in assay [2], in [3], in assay [4], in [5], in assay [6] and in assay [9]. For the same molecule, in assay [11], the outcome was inactive.
Consider `CCOC(=O)[C@H](CCc1ccccc1)N[C@@H](C)C(=O)N1[C@H](C(=O)O)C[C@@H]2CCC[C@@H]21`, for which the Potency result in assay [16], in assay [7], in [8], in assay [10], in [20] and in [12] was “inactive” each time. Besides, the result in assay [2], in assay [3], in assay [4], in [5], in assay [6] and in assay [9] was inactive. Moreover, the outcome in assay [11] was inactive.
Consider `O=C(CCCN1CCC(O)(c2cccc(C(F)(F)F)c2)CC1)c1ccc(F)cc1`, for which the Potency result in assay [1], in assay [16], in assay [8], in assay [10], in assay [20] and in assay [12] was “inactive” each time. For the same molecule, the Potency entry in assay [13] was “inactive”. Also, the outcome in assay [2], in assay [3], in assay [4], in assay [5], in [6] and in [9] was inactive. For the same molecule, the call in assay [11], in assay [14], in [18], in [19] and in assay [15] was inactive.
As to `CN(C)CCCN1c2ccccc2CCc2ccc(Cl)cc21`, the Potency in assay [1] was 43.6 µM (active); in [7], 19.3 µM (active). Besides, the result in [2], in assay [3], in [4], in [5], in assay [6] and in assay [11] was inactive. The molecule was called inactive in [17], in assay [18] and in [19]. The Potency result in assay [8] and in assay [10] was “inactive” throughout.
In the case of `CC(C)NC(=O)NC(C)C`, the Potency entry in [1], in assay [8], in [10], in assay [20] and in assay [12] was “inactive” in each case. Moreover, the molecule was called inactive in assay [2], in assay [3], in [4], in assay [5], in assay [6] and in [9]. Moreover, the outcome in assay [11] was inactive. Further, the Potency in assay [13] is 0.969 µM (active).
With `CC1(C)C(O)C(C)(C)C1O` (stereo not given), the Potency entry in [1], in assay [8], in [10], in assay [20], in assay [12] and in assay [13] was “inactive” throughout. For the same molecule, the outcome in assay [2], in assay [3], in assay [4], in [5], in assay [6] and in [9] was inactive. Moreover, in assay [11], the call was inactive.
